Inconclusive results are not listed. Entries that show only a call come without a potency. Activity calls are given as the source filed them. The call rests on the fitted dose curve; in most records, active means well fitted cell-killing curve with a large enough effect; inconclusive means small, poorly fitted or top-dose-only effect, or effect the other way; inactive means flat fitted curve, though single readings scatter.
Key:
Test in all cases: Primary qHTS to identify gynecologic anti-cancer compounds using libraries of approved drugs and bioactive compounds (AID 1345084); further: nearly all actives have a fitted effect of over 55% in size
Settings in all cases: Gynecologic cancer cell panel viability, ATPlite luminescence, 48 h; series mostly up to 57.5 µM
PA-1 = system: PA-1
In short: (§1)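 48 h compound exposure at 37 C, 5% CO2; five-point qHTS. ATPlite luminescence readout of cell ATP.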

Tov112D = system: Tov112D
In short: as §1

Tov-21-G = system: Tov-21-G
In short: as §1
Potency means the concentration at half of the fitted maximal effect.

Row | SMILES | Potency (PA-1) | Potency (Tov112D) | Potency (Tov-21-G)
1 | N#Cc1ccc(O[C@@H]2c3ccccc3C[C@H]2N2CCC[C@@H](N)C2)c(Cl)c1 | inactive | inactive | 
2 | C=C(NC(=O)C(=C)NC(=O)c1csc(C2=NC3c4csc(n4)C4NC(=O)c5csc(n5)C(C(C)(O)C(C)O)NC(=O)C5CSC(=N5)/C(=C/C)NC(=O)C(C(C)O)NC(=O)c5csc(n5)C3(CC2)NC(=O)C(C)NC(=O)C(=C)NC(=O)C(C)NC(=O)C(C(C)CC)NC2C=Cc3c(C(C)O)cc(nc3C2O)C(=O)OC4C)n1)C(N)=O (stereo unspecified) | 28200 nM (active) | inactive | 
3 | Cc1cc(-c2cnc(N)c3c(-c4ccc5scnc5c4)csc23)n(C)n1 | inactive | inactive | 
4 | COc1ccc(CCCN2CCC(COC(c3ccccc3)c3ccccc3)CC2)cc1 | inactive | inactive | 
5 | COc1cc2c(cc1OC)CN(C(=O)/C=C/c1c(-c3ccccc3)n(C)c3ncccc13)CC2 | inactive | inactive | 
6 | Nc1nc(Cl)nc2c1ncn2C1OC(CO)C(O)C1F (stereo unspecified) | 3550 nM (active) | 398 nM (active) | 
7 | COc1ccc2nccc(C(=O)CC[C@@H]3CCN(CC#Cc4cc(F)cc(F)c4F)C[C@@H]3C(=O)O)c2c1 | inactive | inactive | inactive
8 | O=C(CN1C2=NCCN2c2ccccc21)c1ccc(-c2ccccc2)cc1 | inactive | inactive | 
9 | Cn1cc(-c2cnn3c(N)c(Br)c(C4CCCNC4)nc23)cn1 (stereo unspecified) | 14100 nM (active) | inactive | 
10 | CN1CCN(c2ccc(OC(F)(F)F)c(Nc3ncc4c(n3)-c3c(c(C(N)=O)nn3CCO)CC4)c2)CC1 | 282 nM (active) | 316 nM (active) | 

From PubChem BioAssay (NCATS)
